Compound activity (PubChem)
The list is not random: actives were taken first. Their share in the collection is about 9.8%.
ALDH1A1 inh – blocks purified human ALDH1A1 activity; Purified ALDH1A1, NADH fluorescence, propionaldehyde substrate; Potency, µM (series often up to 75.3 µM), actives largely listed as inhibitors; P00352; 220,000 compounds, 7.3% hits; active = well fitted inhibition curve with a large enough effect, not every such curve was filed as active; inconclusive = small, poorly fitted or top-dose-only effect, or another doubt; inactive = no such curve, though single readings can be large or run the other way
Target sequence (P00352 whole entry, looked up): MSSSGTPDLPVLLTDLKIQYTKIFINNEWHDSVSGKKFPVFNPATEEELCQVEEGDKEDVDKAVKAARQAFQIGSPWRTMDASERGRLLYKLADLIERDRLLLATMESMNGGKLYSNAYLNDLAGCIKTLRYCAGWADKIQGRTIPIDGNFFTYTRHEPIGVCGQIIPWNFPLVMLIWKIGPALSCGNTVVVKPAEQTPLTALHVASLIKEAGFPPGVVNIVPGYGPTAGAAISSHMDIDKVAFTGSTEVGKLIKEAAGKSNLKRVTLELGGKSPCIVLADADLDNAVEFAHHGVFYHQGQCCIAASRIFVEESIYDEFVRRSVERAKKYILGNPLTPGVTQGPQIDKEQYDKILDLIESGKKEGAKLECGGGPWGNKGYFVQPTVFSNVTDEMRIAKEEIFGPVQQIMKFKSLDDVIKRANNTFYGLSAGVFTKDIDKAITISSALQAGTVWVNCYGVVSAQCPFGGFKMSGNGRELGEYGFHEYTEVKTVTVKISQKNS
JMJD2E inh – JMJD2E (human) inhibition | Potency, µM (series often up to 57.1 µM), hits mostly inhibitors | B2RXH2 | 230,000 compounds, 1.6% hits | JMJD2E catalytic domain, FDH-coupled NADH fluorescence (FDH is formaldehyde dehydrogenase); also: nearly all actives have a fitted effect of over 50% in size
CBFb RUNX1 block – blocks binding between human CBF-beta and RUNX1; Q01196+Q13951; AlphaScreen CBFb-His/RUNX1-biotin binding, biochemical; Potency, µM (titrated, usually from 59.8 µM), most hits filed as inhibitors; 230,000 tested, under 10 active; AID 1477
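Interaction loss through any mechanism counts as activity. Pre-formed complex of His-CBF-beta and biotin-RUNX1 (30 nM apiece) is incubated with compound 15 min, then with 50 ng nickel and 50 ng streptavidin beads for 90 min before AlphaScreen detection.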
HPGD block – inhibitors of human 15-hydroxyprostaglandin dehydrogenase (HPGD); P15428; purified HPGD, NADH fluorescence kinetic, PGE2 substrate; Potency, µM, usual class: inhibitors; 150,000 compounds, 4.3% hits; active = well fitted inhibition curve with a large enough effect, not every such curve was filed as active; inconclusive = small, poorly fitted or top-dose-only effect, or another doubt; inactive = no such curve, though single readings can be large or run the other way
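NADH formation kinetics: reaction with 30 uM PGE2 and 1 mM NAD+ (final), 20 nM enzyme, Tris-HCl pH 8 with Tween 20, after 15 min compound preincubation at room temperature. Fluorescence change, last versus first of five reads.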
HTT aggregate – inhibitors of mutant huntingtin aggregate formation in PC12 cells; 220,000 compounds, 1.1% hits; Potency, µM (titrated, usually from 46.1 µM), most hits filed as inhibitors; PC12 HttQ103-GFP aggregates, Acumen cytometry, 40 h; AID 1688; also: nearly all actives have a fitted effect of over 60% in size
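Ecdysone-promoter PC12 model expressing HTT exon 1 Q103 fused to GFP, induced by tebufenozide at 100 nM final. Compounds titrated; aggregates sized 1–25 µm scored on a 488 nm laser cytometer.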
HTT cytoprotect – cytoprotection in Huntington HTT-Q103 PC12 cell model. PC12 HTT-Q103 induced, cytoprotection, ATP luminescence, 40 h. Potency, µM (highest dose often 56.4 µM), usual class: activators. 230,000 compounds, 0.14% hits. AID 1471; also: nearly all actives have a fitted effect of over 45% in size
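Compounds were screened for protection of PC12 cells against cell death after tebufenozide induction (100 nM final) of mutant Huntingtin exon 1 (Q103) fused to GFP.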
A number is an active result; i = inactive; ? = inconclusive; nt = no result given; ! = a repeat was not active; [ ] = dose if it differs, or a comment. Unless noted, calls follow the shape of the dose curve; as a rule, active = well fitted curve in the direction sought with a large enough effect; inconclusive = small, poorly fitted or top-dose-only effect, or another doubt; inactive = no such curve, though single readings can be large; an effect the other way counts as inactive or inconclusive.

SMILES	ALDH1A1 inh	JMJD2E inh	CBFb RUNX1 block	HPGD block	HTT aggregate	HTT cytoprotect
CCCCOC(=O)c1ccc(NC(=S)NC(=O)c2c(Cl)cnn2CC)cc1	3.5µM	i	i	i	i	i
CS/C(N)=N/S(=O)(=O)c1ccc(NC(C)=O)cc1	nt	i	i	nt	i[9.22 µM]	i[10 µM]
CC(=O)OC[C@H]1O[C@@H](O/N=C(\C)CCC(=O)OC[C@@H]2O[C@H](C#Cc3ccccc3)C=C[C@@H]2Oc2ccc(C)cc2)[C@H](OC(C)=O)[C@@H](OC(C)=O)[C@H]1OC(C)=O	i[13.5 µM]	nt	i[13.1 µM]	nt	nt	i[10 µM]
Cc1c(C(=O)NNC(=S)Nc2cccc(Cl)c2)nnn1-c1ccccc1	11µM	i	i	i	?	nt
CC1OC(OC2CCC3(C)C(CCC4C3CC(O)C3(C)C(C5=CC(=O)OC5)CCC43O)C2)CC(O)C1OC1CC(O)C(OC2CC(O)C(OC3OC(CO)C(O)C(O)C3O)C(C)O2)C(C)O1 (stereo not drawn)	i	nt	i	i	i	i
Cc1ccc(C(=O)N2CCC(C)CC2)cc1C	11µM	i	i	0.79µM	i	i[10 µM]
O=C(N/N=C/c1cc(Br)ccc1O)Nc1ccccc1	i	?	i	i	i	i[10 µM]
C#CCNC(=O)/C=C/c1ccc(OC)cc1	i	i	i[2.36 µM]	i	i	nt
CC1(C)Cc2nc3sc4c(SCC(=O)NCc5ccccc5)ncnc4c3cc2CO1	7.9µM	i	i	i	i	i
CCCc1cc(C(=O)Nc2ccc(F)cc2F)no1	i	i	i	i	i	i
C=CCn1c(O)c(N=NC(=S)Nc2cccc(C)c2)c2ccccc21	i	i	i	i	i	nt
COC(=O)Cn1cc(/C=N/NC(=O)COc2cccc3cccnc23)c2ccccc21	?	?	i	i	i	i[1.9 µM]
COc1cc(/C=C(\C#N)C(=O)NCC2CCCO2)c([N+](=O)[O-])cc1OC (stereo not drawn)	?	i	i	28µM	?	i[10 µM]
C=CCNC(=O)c1ccccc1CCc1ccccc1	i	i	i	nt	i	i
CCc1cc2cc3c(cc2nc1SCC(=O)Nc1cc(C)on1)OCO3	i	i	i	i	i	i
O=C(NCc1cccnc1)c1sc2cc(Cl)ccc2c1Cl	i	i	i	?	i	i
O=C(c1cc2ccccc2o1)N1CCCC1	i	i	i	nt	i[9.22 µM]	i[10 µM]
CCCCCc1cc(=O)oc2c(C(CCN3CCCC3)c3cc(OC)c(OC)c(OC)c3)c(OC)cc(OC)c12 (stereo not drawn)	nt	22.4µM	i	nt	i[9.22 µM]	i[10 µM]
Cc1cc(S(=O)(=O)N2CCN(c3ccccc3O)CC2)c(C)s1	?	i	i	i	i	i
CC1(C)C/C(=N\O)C(C(O)c2cccc([N+](=O)[O-])c2)C(C)(C)N1 (stereo not drawn)	nt	i	i	nt	i[9.22 µM]	i[10 µM]
COCCNC(=O)CSc1nc2ccccc2c(=O)n1CCC(=O)NCCc1ccc(OC)c(OC)c1	14.1µM	i	i	nt	i	i
Cc1ccc(OCC(=O)NNC(=O)C(C)Sc2ncnc3sc(C)c(C)c23)cc1 (stereo not drawn)	?	i	i	32µM	i	i[10 µM]
O=C(CSCc1c(Cl)cccc1Cl)NN=C1CCCC1	1.6µM	i	i	nt	i	i
O=Cc1c[nH]c2ncccc12	nt	i	i	nt	i[9.22 µM]	i[10 µM]
Cc1nc(C)c(C(=O)O)c(-c2cccs2)c1C(=O)O	nt	i	i	nt	i[9.22 µM]	i[10 µM]
SMILES	ALDH1A1 inh	JMJD2E inh	CBFb RUNX1 block	HPGD block	HTT aggregate	HTT cytoprotect
COc1cc2nncc(SCc3ccc(Cl)c(Cl)c3)c2cc1OC	i[13.5 µM]	nt	nt	i	nt	i[10 µM]
Cc1cc(NC(=S)Nc2cccc3ccccc23)n[nH]1	6.31µM	?	i	nt	i	nt
COc1ccccc1/C=N/NC(=O)c1cccc(NC(=O)c2ccccc2Cl)c1	20µM	?	i	nt	i	i
Cc1onc(-c2c(F)cccc2Cl)c1C(=O)NC(=S)NC1CCSC1=O (stereo not drawn)	10µM	i	i	?	i	i[0.074 µM]
COc1ccc(-n2cnc3cc(NS(=O)(=O)c4ccccc4)ccc32)cc1	?	i	i	11µM	?	i[10 µM]
NNC(=O)c1ccc(-c2cccc([N+](=O)[O-])c2)o1	7.1µM	i	i	nt	i	i
O=C(Oc1ccc2c(c1)O/C(=C\c1ccncc1)C2=O)c1cccs1	nt	i	i	nt	i[9.22 µM]	i[10 µM]
Cc1c(NC2=C(Cl)C(=O)N(c3ccccc3Cl)C2=O)c(=O)n(-c2ccccc2)n1C	35µM	i	?	i	i	nt
CCOP(=O)(OCC)C(NC(=O)c1cc([N+](=O)[O-])cc([N+](=O)[O-])c1)C(F)(F)F (stereo not drawn)	?	i	i	nt	i	i
CCOc1ccc(NC(=S)Nc2cc(C)[nH]n2)cc1	14.1µM	i	i	nt	i	i[10 µM]
